High-throughput results: PubChem, National Center for Advancing Translational Sciences (NCATS)
DT40 TDP1 no CPT: qHTS for Inhibitors of human tyrosyl-DNA phosphodiesterase 1 (TDP1): qHTS in cells in absence of CPT. 420,000 tested, 15% active. DT40 Tdp1-/- hTDP1 cells, no CPT, ATP luminescence, 48 h. Potency, µM (doses to about 46.2 µM), without a hit: at the top dose activity change, negative = growth inhibition, usual class: inhibitors; also: potency is read from the fitted curve at half-maximal effect; nearly all actives have a fitted effect of over 55% in size
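Readout: luminescence from CellTiter-Glo after 30 min in the dark at RT. Cells: DT40 Tdp1-/- with stable hTDP1, 400/well. Exposure: compounds alone, ≥48 hr, 37 °C.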
HT1080 IDH1KD tx: toxicity to HT-1080 IDH1 knockdown cells (counter line); HT-1080 IDH1 knockdown viability, ATP luminescence, 48 h; Potency, µM (top dose mostly 46.1 µM), for inactives: at the top dose activity, negative = toxicity, most hits filed as cytotoxic; 360,000 tested, 2% active; AID 686971;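 also: potency is read from the fitted curve at half-maximal effect; 0% = DMSO wells and -100% = cell-free medium wells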
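Cytotoxicity counter-line: IDH1KD HT-1080, 48 h, CellTiter-Glo. Curves classed by r2, magnitude and activity.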
IL1B secr inh: inflammasome signaling inhibition, IL-1 beta readout; THP-1 LPS/ATP IL-1B secretion, AlphaLISA, 16 h; active compounds read low; activity change, % at 57.5 µM; 360,000 tested, 4.7% active; AID 743279; in the data active = activity change below about -50%; inconclusive = mostly about -30% to -49%
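THP-1 cells pretreated 1 hr with compounds (up to 57.5 uM final), then stimulated with LPS (250 ng/mL final) plus ATP (1.25 mM final); secreted IL-1B measured by AlphaLISA after 16 hr, decreased signal indicating inhibition.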
TDP1 cell CPT: DT40-hTDP1 cell growth loss with CPT | chicken DT40 Tdp1-/-;hTDP1 cells + 20 nM CPT, ATP luminescence, 48 h | 420,000 tested, 12% active | Potency, µM (top dose mostly 46.2 µM), inactives show top-dose activity change, negative = growth inhibition, actives largely listed as inhibitors | AID 686979; also: potency is read from the fitted curve at half-maximal effect; nearly all actives have a fitted effect of over 55% in size
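Chicken DT40 Tdp1-/- cells stably complemented with human TDP1 were seeded at 400 cells/well in medium containing 20 nM camptothecin, exposed to pin-transferred compounds, and grown at 37 °C for at least 48 hr. Viability was read as ATP luminescence.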
HT1080-NT tox: kills 2HG-producing HT-1080-NT fibrosarcoma cells. 360,000 tested, 1.6% active. Potency, µM (titrated, usually from 46.1 µM), for the others: top-dose activity, negative = less viability, actives largely listed as cytotoxic. HT-1080-NT fibrosarcoma viability, CellTiter-Glo ATP luminescence, 48 h;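 also: NT is the 2HG producing partner of a matched IDH1 knockdown line; potency is read from the fitted curve at half-maximal effect; 0% = DMSO-treated cells and -100% = media-only wells without cells; nearly all actives have a fitted effect of over 55% in size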
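Viability by CellTiter-Glo luminescence after 48 h compound exposure at 37C of HT-1080-NT cells (750/well, RPMI, 5% FBS). % activity scaled between DMSO wells and medium-only wells, then curve-fitted and categorized by curve class.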
* marks the source's active call; other numbers are inactive results; i = inactive; ? = inconclusive; . = no result given. An excerpt weighted towards active compounds, which were near 19% of everything screened. Unless noted, calls follow the shape of the dose curve; as a rule, active = well fitted curve in the direction sought with a large enough effect; inconclusive = small, poorly fitted or top-dose-only effect, or another doubt; inactive = no such curve, though single readings can be large; an effect the other way counts as inactive or inconclusive. Unless noted, % is scaled to controls: 0 for no effect and ±100 for the full control effect.

SMILES	DT40 TDP1 no CPT	HT1080 IDH1KD tx	IL1B secr inh	TDP1 cell CPT	HT1080-NT tox
CCCCN(C)C(=O)Cn1cnc2sc(C)c(S(=O)(=O)N3CCC(C)CC3)c2c1=O	-13.1%	.	.	-13.1%	.
Cc1ccn2c(NC3CCCC3)c(-c3cccs3)nc2c1	23.1µM*	-4.4%	-11.7	14.6µM*	-5.7%
Cc1ccc2[nH]c(=O)c(C(c3nnnn3CC3CCCO3)N3CCCc4ccccc43)cc2c1 (stereo not drawn)	?	?	0.2	?	-0.4%
CCn1ncc(Br)c1C(=O)Nc1c(C)nn(Cc2c(F)c(F)c(F)c(F)c2F)c1C	?	-24.1%	i	16.4µM*	-1.4%
CCOC(=O)c1[nH]c(C)c(CCC(=O)Nc2ccc(N(CC)CC)cc2C)c1C	20.6µM*	.	.	23.1µM*	.
Cc1cc(C)n(CC(=O)N/N=C/c2cc([N+](=O)[O-])ccc2O)n1	14.6µM*	?	101.0	20.6µM*	?
COc1ccc(Nc2cc(C(=O)NCCCN3CCN(c4ccccc4F)CC3)c3ccccc3n2)c(OC)c1	16.4µM*	.	.	?	.
Cc1ccc(N2C(=O)C(CN3CCCC3)C2c2ccccc2)cc1 (stereo not drawn)	23.1µM*	-22.5%	?	20.6µM*	-19.3%
CC1(Oc2cccc(Cl)c2)CCN(Cc2ccc(OC(F)(F)F)cc2)C1 (stereo not drawn)	-29.4%	14.0%	22.0	-18.8%	?
O=C(CN1C(=O)CSc2ccc(S(=O)(=O)N3CCCCCC3)cc21)NCCc1ccccc1	23.1µM*	-16.1%	-6.4	?	-13.5%
CSCCC(=O)N(C)CC1CCN(CCc2cccc(C(F)(F)F)c2)CC1	-13.1%	3.1%	-13.1	-6.3%	4.4%
O=C(CSc1ccc(Cl)cc1)N1CCN(c2ccc([N+](=O)[O-])cc2Cl)CC1	18.4µM*	-23.3%	-62.0*	?	-2.1%
C=CCNC(=S)NCC1COc2ccccc2O1 (stereo not drawn)	?	4.5%	2.4	1.4%	2.1%
COCCNC(=S)N1CCC2CC1c1c(Cl)cccc12 (stereo not drawn)	?	-4.8%	-0.8	-24.3%	-7.0%
CC(C)Nc1ncnc2c1ncn2[C@H]1CN(Cc2ccc(-c3ccccc3)cc2)C[C@@H](CO)O1	5.17µM*	?	-10.8	4.61µM*	?
CC(=O)c1ccc2c(c1)N(Cc1ccccc1Cl)C(=O)C(C)S2 (stereo not drawn)	?	-9.3%	17.9	?	-16.2%
Cc1cc(C)cc(C(=O)NC(CC(N)=O)c2ccc(NC3CCCCC3)c([N+](=O)[O-])c2)c1 (stereo not drawn)	-2.8%	2.7%	9.0	-22.9%	-5.5%
CC1=NN(C(=O)Cn2ccc([N+](=O)[O-])n2)C(O)(C(F)(F)F)C1 (stereo not drawn)	5.8µM*	5.5%	i	5.8µM*	9.3%
CCN1C(=O)[C@H]2[C@@H](c3ccc(-c4cccc(Cl)c4)cc3)N3CCCC[C@@]3(C(=O)OC)[C@H]2C1=O	?	-5.2%	-1.3	?	-11.1%
CCn1[nH]c(=O)c(=Nc2c(C)n(C)n(-c3ccccc3)c2=O)cc1-c1ccc(Cl)cc1	?	-15.7%	-51.6*	-9.3%	-12.5%
CCOc1ccc2oc(=O)cc(CN3CCN(Cc4ccc(C)cc4)CC3)c2c1	14.6µM*	.	.	23.1µM*	.
COCCNC(=O)C1(C)CCCN(C(=O)c2c(F)ccc(C)c2F)C1 (stereo not drawn)	-0.3%	12.0%	22.6	-6.6%	3.6%
COc1ccc(NC(=O)N(C)[C@H]2C[C@H]3c4[nH]c5ccc(-c6ccc(OC)cc6)cc5c4CCN3C(=O)[C@H]2[C@H](C)O)cc1	13µM*	16.4µM*	0.0	18.4µM*	23.1µM*
COc1cccc(CC2(CO)CCCN(C/C=C/c3ccccc3OC)C2)c1 (stereo not drawn)	?	-28.9%	-5.3	?	-27.4%
N/C(=N\c1nc2ccccc2o1)NC(=O)c1ccc(F)cc1	13µM*	?	-0.9	13µM*	?
SMILES	DT40 TDP1 no CPT	HT1080 IDH1KD tx	IL1B secr inh	TDP1 cell CPT	HT1080-NT tox
COc1ccc(/C=C/CN2CCCC(C(=O)c3ccc(OC)c(F)c3)C2)cc1 (stereo not drawn)	?	-18.6%	-93.4*	?	-15.3%
O=C(CNS(=O)(=O)c1ccc(Br)cc1Cl)OCC(=O)c1ccc[nH]1	-21.4%	13.7%	5.4	2.2%	4.2%
CCOc1ccc(S(=O)(=O)Nc2cc3c(C(=O)OCc4ccccc4)c(C)oc3c3ccccc23)cc1	29.1µM*	.	.	11.6µM*	.
O=C(Nc1nc2c(s1)CCCC2)c1ccc(Br)s1	29.1µM*	?	-93.0*	16.4µM*	?
CC(C)c1nc2ccccn2c1NC1CCCCC1	?	-0.2%	-18.7	-28.3%	-9.1%
COc1ccc(NC(=O)CCSc2nc(-c3ccco3)cc(C(F)(F)F)n2)cc1	-7.8%	.	.	-13.7%	.
CCOC(=O)c1cccc(Nc2ccc3cc(S(=O)(=O)N4CCCCC4)ccc3n2)c1	20.6µM*	.	.	23.1µM*	.
COc1ccccc1NC(=O)CN1CCC(n2nnc3cc(F)ccc32)CC1	?	-5.8%	-26.1	16.4µM*	-5.5%
COCCN1C(=O)C(CC(=O)Nc2ccccc2)SC1=Nc1ccc(OC)cc1 (stereo not drawn)	-13.0%	-12.5%	8.1	-5.7%	-13.1%
CCOC(=O)c1cc2cc([N+](=O)[O-])cc(OC)c2oc1=O	10.5%	4.7%	-2.0	5.8%	8.4%
COc1ccc(N2CC(NC(=O)C(=O)c3c[nH]c4ccccc34)CC2=O)cc1 (stereo not drawn)	-27.4%	.	.	-6.0%	.
CCCCn1c(NCc2ccncc2)nc2ccccc21	-17.3%	10.4%	-1.1	-14.8%	-0.3%
COc1cccc(C2=NOC(C(=O)NCCN3CCOCC3)C2)c1 (stereo not drawn)	-9.0%	-0.9%	7.1	-4.4%	14.1%
CCN(CCCNC(=O)c1cc(Nc2ccccc2OC)nc2ccccc12)c1cccc(C)c1	7.31µM*	.	.	20.6µM*	.
COc1ccc(C(=O)NCCCN2CCOCC2)cc1	-2.2%	2.6%	-7.0	6.1%	2.5%
CCCCn1c(NCc2cc(Br)ccc2O)nc2ccccc21	14.6µM*	.	.	14.6µM*	.
O=C(NC(=S)Nc1cccc(Cl)c1N1CCCCC1)c1ccc2c(c1)OCCO2	?	4.2%	-5.7	3.26µM*	10.6%
COc1cc(C(=O)N2CCCCC2c2cc(C(=O)Nc3ccccc3Cl)no2)cc(OC)c1C (stereo not drawn)	18.4µM*	-20.7%	5.4	?	?
COc1ccc(C(O)P(=O)(OCC(C)C)c2ccc(N(C)C)cc2)c(OC)c1 (stereo not drawn)	6.5%	-5.6%	-0.8	-23.1%	-7.8%
CN(C)S(=O)(=O)c1cccc(C(=O)N2CCN(S(=O)(=O)c3ccc4c(c3)OCCO4)CC2)c1	16.4µM*	0.9%	9.8	?	-2.0%
CN(CC1CCN(CCc2cccc(C(F)(F)F)c2)CC1)C(=O)c1ccc(F)cc1F	?	-9.7%	-50.5*	?	-2.2%
CCCOCc1ccc(O)c2ncccc12	0.581µM*	?	-8.4	0.82µM*	-10.9%
O=C(CC1(O)C(=O)N(Cc2ccccc2)c2ccc(Br)cc21)c1ccccc1 (stereo not drawn)	5.8µM*	.	.	14.6µM*	.
